Test results published in PubChem BioAssay (EPA / NIEHS).
Active and inactive are the calls of the source. Rule for the calls, unless noted: active = hit-call score of the fitted dose curve at least 0.9, where 1 is the maximum; inactive = score below 0.9.

What was measured:
[1] = read-out: Protein phosphatase 2A (PPP2R4), PTPA (gene 5524); assay: LTEA_HepaRG_PPP2R4: Life Technologies and Expression Analysis (LTEA) Assay for Protein phosphatase 2A (PPP2R4) using HepaRG (AID 2283522); conditions: mRNA level, 48 h; actives raise or lower the signal
In short: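 Expression was quantified by Fluidigm qRT-PCR normalised to three housekeeping genes after 48 h treatment. Human HepaRG cells received an 8-point series from 100 µM downward by half-logs, in duplicate with 0.5% DMSO vehicle and 1 mM phenobarbital as induction control.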

[2] = read-out: Phosphatase and tensin (PTEN), PTEN (gene 5728); assay: LTEA_HepaRG_PTEN: Life Technologies and Expression Analysis (LTEA) Assay for Phosphatase and tensin (PTEN) using HepaRG (AID 2283523); conditions: mRNA level, 48 h; actives raise or lower the signal
In short: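 HepaRG, 48 h exposure, 8-pt half-log series from 100 uM top, 0.5% DMSO vehicle, duplicates. Readout: Fluidigm qRT-PCR of PTEN transcript; housekeeping normalization (ACTB, GAPDH, POLR2A). Gain or loss fitted relative to DMSO baseline.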

[3] = read-out: solute carrier (SLC22A1), SLC22A1 (gene 6580); assay: LTEA_HepaRG_SLC22A1: Life Technologies and Expression Analysis (LTEA) Assay for solute carrier (SLC22A1) using HepaRG (AID 2283524); conditions: mRNA level, 48 h; actives raise or lower the signal;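 for AC50: differentiated human HepaRG liver cells in serum-free induction medium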
In short: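 qRT-PCR readout (TaqMan, Fluidigm arrays) of SLC22A1 transcript, normalized to three housekeeping genes; bidirectional curve fit relative to 0.5% DMSO vehicle. Differentiated human HepaRG cells, 48 h chemical exposure, top concentration 100 uM, half-log steps, eight points.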

[4] = read-out: Pyruvate Dehydrogenase Kinase 4 (PDK4), PDK4 (gene 5166); assay: LTEA_HepaRG_PDK4: Life Technologies and Expression Analysis (LTEA) Assay for Pyruvate Dehydrogenase Kinase 4 (PDK4) using HepaRG (AID 2283525); conditions: mRNA level, 48 h; actives raise or lower the signal
In short: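 HepaRG (human liver line), 48 h chemical exposure, 8-pt half-log CRC top 100 uM, 0.5% DMSO vehicle, duplicates. Readout: TaqMan qRT-PCR of PDK4 mRNA, housekeeping-normalized; gain/loss fit relative to DMSO baseline.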

[5] = read-out: NAD(P)H dehydrogenase [quinone] 1 (NQO1), NQO1 (gene 1728); assay: LTEA_HepaRG_NQO1: Life Technologies and Expression Analysis (LTEA) Assay for NAD(P)H dehydrogenase [quinone] 1 (NQO1) using HepaRG (AID 2283526); conditions: mRNA level, 48 h; actives raise or lower the signal
In short: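 NQO1 transcript induction or loss measured by TaqMan qRT-PCR, referenced to three housekeeping genes and fitted bidirectionally against 0.5% DMSO. HepaRG cultures exposed 48 h, duplicate, eight-point half-log series, top 100 uM.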

[6] = read-out: Nuclear factor erythroid 2-related factor 2 (Homo sapiens) (UniProt Q16236); assay: LTEA_HepaRG_NFE2L2: Life Technologies and Expression Analysis (LTEA) Assay for Nuclear factor erythroid 2-related factor 2 (NFE2L2) Transcription Factor using HepaRG (AID 2283527); conditions: mRNA level, 48 h; actives raise or lower the signal
In short: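 HepaRG, 48 h dosing, 8-pt half-log series from 100 uM in 0.5% DMSO, duplicates. Read-out: NFE2L2 mRNA by qRT-PCR (ACTB/GAPDH/POLR2A normalization). Bidirectional curve fit vs DMSO baseline.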

[7] = read-out: succinate dehydrogenase complex iron sulfur subunit B (SDHB), SDHB (gene 6390); assay: LTEA_HepaRG_SDHB: Life Technologies and Expression Analysis (LTEA) Assay for succinate dehydrogenase complex iron sulfur subunit B (SDHB) using HepaRG (AID 2283528); conditions: mRNA level, 48 h; actives raise or lower the signal
In short: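 SDHB transcript level read by TaqMan qRT-PCR, housekeeping-normalised (ACTB, GAPDH, POLR2A), after 48 h chemical treatment of plated HepaRG cells; eight concentrations top 100 uM, half-log steps, 0.5% DMSO, duplicates; fitted both directions against DMSO.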

[8] = read-out: Signal transducer and activator of transcription 3 (Homo sapiens) (UniProt P40763); assay: LTEA_HepaRG_STAT3: Life Technologies and Expression Analysis (LTEA) Assay for Signal transducer and activator of transcription (STAT3) using HepaRG (AID 2283529); conditions: mRNA level, 48 h; actives raise or lower the signal
In short: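 HepaRG, 48 h exposure, 8-pt half-log series (top 100 uM), 0.5% DMSO vehicle, duplicates. Readout: STAT3 transcript by Fluidigm qRT-PCR, housekeeping-normalized; bidirectional fit vs DMSO baseline.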

[9] = read-out: solute carrier (SLCO1B1), SLCO1B1 (gene 10599); assay: LTEA_HepaRG_SLCO1B1: Life Technologies and Expression Analysis (LTEA) Assay for solute carrier (SLCO1B1) using HepaRG (AID 2283530); conditions: mRNA level, 48 h; actives raise or lower the signal
In short: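 SLCO1B1 transcript levels were quantified by TaqMan qRT-PCR using three housekeeping genes for normalization. This followed 48 h chemical exposure (100 uM top, half-log, 8 points, 0.5% DMSO) of HepaRG liver cells, with gain or loss fitted relative to DMSO.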

[10] = read-out: sulfotransferase 2A1 (SULT2A1), SULT2A1 (gene 6822); assay: LTEA_HepaRG_SULT2A1: Life Technologies and Expression Analysis (LTEA) Assay for sulfotransferase 2A1 (SULT2A1) using HepaRG (AID 2283531); conditions: mRNA level, 48 h; actives raise or lower the signal
In short: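 Expression change of SULT2A1, by qRT-PCR with three housekeeping-gene normalization, was scored bidirectionally versus DMSO. Cells: differentiated HepaRG, dosed in duplicate for 48 h across 8 points, highest 100 µM, half-log dilution, 0.5% DMSO.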

[11] = read-out: Transforming Growth Factor (TGFA), TGFA (gene 7039); assay: LTEA_HepaRG_TGFA: Life Technologies and Expression Analysis (LTEA) Assay for Transforming Growth Factor (TGFA) using HepaRG (AID 2283532); conditions: mRNA level, 48 h; actives raise or lower the signal
In short: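 qRT-PCR read-out of TGFA transcript, normalized to three housekeeping genes, fitted bidirectionally against 0.5% DMSO baseline. Human HepaRG cultures received chemicals for 48 h at eight half-log concentrations, top 100 uM.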

[12] = read-out: Transforming Growth Factor (TGFB1), TGFB1 (gene 7040); assay: LTEA_HepaRG_TGFB1: Life Technologies and Expression Analysis (LTEA) Assay for Transforming Growth Factor (TGFB1) Transporter using HepaRG (AID 2283533); conditions: mRNA level, 48 h; actives raise or lower the signal
In short: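 TGFB1 transcript measured by qRT-PCR with normalisation to three housekeeping genes (ACTB, GAPDH, POLR2A); human HepaRG line treated in duplicate for 48 hr with an 8-point series topping at 100 uM, 0.5% DMSO vehicle, bidirectionally fitted.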

TIMP1, TIMP1 (gene 7076) = assay: LTEA_HepaRG_TIMP1: Life Technologies and Expression Analysis (LTEA) Assay for TIMP1 using HepaRG (AID 2283534); conditions: mRNA level, 48 h; actives raise or lower the signal
In short: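 Bidirectional change in TIMP1 transcript versus 0.5% DMSO, measured by TaqMan qRT-PCR with three housekeeping genes for normalization. HepaRG human liver cells dosed 48 h in duplicate, top concentration 100 uM with half-log dilutions.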

[13] = read-out: Tumor necrosis factor receptor 1 (TNFRSF1A), TNFRSF1A (gene 7132); assay: LTEA_HepaRG_TNFRSF1A: Life Technologies and Expression Analysis (LTEA) Assay for Tumor necrosis factor receptor 1 (TNFRSF1A) using HepaRG (AID 2283535); conditions: mRNA level, 48 h; actives raise or lower the signal
In short: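 mRNA measured by qRT-PCR (TaqMan, Fluidigm arrays) against ACTB/GAPDH/POLR2A housekeepers after 48 h chemical exposure of HepaRG cells. Top concentration 100 uM, half-log 8-point series, duplicates; vehicle 0.5% DMSO, both fit directions.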

[14] = read-out: Thyroid Hormone Responsive (THRSP), THRSP (gene 7069); assay: LTEA_HepaRG_THRSP: Life Technologies and Expression Analysis (LTEA) Assay for Thyroid Hormone Responsive (THRSP) using HepaRG (AID 2283536); conditions: mRNA level, 48 h; actives raise or lower the signal
In short: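 qRT-PCR read-out (Fluidigm TaqMan), housekeeping-normalized (ACTB/GAPDH/POLR2A). HepaRG, 48 h chemical exposure, 8-pt half-log series from 100 uM in 0.5% DMSO, duplicates. Bidirectional curve fit vs 0.5% DMSO baseline.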

[15] = read-out: Cellular tumor antigen p53 (Homo sapiens) (UniProt P04637); assay: LTEA_HepaRG_TP53: Life Technologies and Expression Analysis (LTEA) Assay for Tumor Protein P53 (TP53) using HepaRG (AID 2283537); conditions: mRNA level, 48 h; actives raise or lower the signal
In short: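 TP53 transcript measured by qRT-PCR, normalized to three housekeeping genes, after 48 h treatment of human HepaRG cultures with chemicals from 100 uM downward in half-log steps (0.5% DMSO vehicle, serum-free induction medium). Up- or down-regulation fitted against DMSO.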

[16] = read-out: UDP glucuronosyltransferase (UGT1A1), UGT1A1 (gene 54658); assay: LTEA_HepaRG_UGT1A1: Life Technologies and Expression Analysis (LTEA) Assay for UDP glucuronosyltransferase (UGT1A1) using HepaRG (AID 2283538); conditions: mRNA level, 48 h; actives raise or lower the signal
In short: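 UGT1A1 transcript level, measured by qRT-PCR with three housekeeping genes for normalization, after 48 h treatment of human HepaRG cells (0.5% DMSO, duplicates, up to 100 uM, half-log steps, 8 points). Curves fit both directions against DMSO baseline.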

[17] = read-out: UDP glucuronosyltransferase (UGT1A6), UGT1A6 (gene 54578); assay: LTEA_HepaRG_UGT1A6: Life Technologies and Expression Analysis (LTEA) Assay for UDP glucuronosyltransferase (UGT1A6) using HepaRG (AID 2283539); conditions: mRNA level, 48 h; actives raise or lower the signal
In short: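 Expression was quantified by TaqMan qRT-PCR on Fluidigm arrays with ACTB/GAPDH/POLR2A normalization and bidirectional fitting against 0.5% DMSO. HepaRG cells (~100,000/well) were treated in duplicate for 48 h at eight half-log concentrations up to 100 uM in serum-free induction medium.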

[18] = read-out: X-box binding protein 1 (XBP1), XBP1 (gene 7494); assay: LTEA_HepaRG_XBP1: Life Technologies and Expression Analysis (LTEA) Assay for X-box binding protein 1 (XBP1) using HepaRG (AID 2283540); conditions: mRNA level, 48 h; actives raise or lower the signal
In short: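 XBP1 transcript by qRT-PCR (housekeeping-normalized: ACTB, GAPDH, POLR2A) after 48 h chemical treatment of HepaRG cells, 8-point half-log series topping at 100 uM, vehicle 0.5% DMSO. Gain and loss of signal fitted relative to DMSO.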

[19] = LTEA_HepaRG_LDH_cytotoxicity: Cytotoxicity Assessment in the Life Technologies and Expression Analysis (LTEA) Assay (AID 2283563; active = hit-call score of the fitted dose curve at least 0.9, where 1 is the maximum;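 for AC50: LDH activity released into spent culture medium as a marker of cell death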)
In short: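 LDH release into culture medium read after 48 h chemical treatment of HepaRG cells. Duplicate wells, eight-point half-log series topping at 100 uM, 0.5% DMSO vehicle and baseline.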

Measured: AC50

Signal transducer and activator of transcription 3 (Homo sapiens), sequence (P40763 whole entry, looked up): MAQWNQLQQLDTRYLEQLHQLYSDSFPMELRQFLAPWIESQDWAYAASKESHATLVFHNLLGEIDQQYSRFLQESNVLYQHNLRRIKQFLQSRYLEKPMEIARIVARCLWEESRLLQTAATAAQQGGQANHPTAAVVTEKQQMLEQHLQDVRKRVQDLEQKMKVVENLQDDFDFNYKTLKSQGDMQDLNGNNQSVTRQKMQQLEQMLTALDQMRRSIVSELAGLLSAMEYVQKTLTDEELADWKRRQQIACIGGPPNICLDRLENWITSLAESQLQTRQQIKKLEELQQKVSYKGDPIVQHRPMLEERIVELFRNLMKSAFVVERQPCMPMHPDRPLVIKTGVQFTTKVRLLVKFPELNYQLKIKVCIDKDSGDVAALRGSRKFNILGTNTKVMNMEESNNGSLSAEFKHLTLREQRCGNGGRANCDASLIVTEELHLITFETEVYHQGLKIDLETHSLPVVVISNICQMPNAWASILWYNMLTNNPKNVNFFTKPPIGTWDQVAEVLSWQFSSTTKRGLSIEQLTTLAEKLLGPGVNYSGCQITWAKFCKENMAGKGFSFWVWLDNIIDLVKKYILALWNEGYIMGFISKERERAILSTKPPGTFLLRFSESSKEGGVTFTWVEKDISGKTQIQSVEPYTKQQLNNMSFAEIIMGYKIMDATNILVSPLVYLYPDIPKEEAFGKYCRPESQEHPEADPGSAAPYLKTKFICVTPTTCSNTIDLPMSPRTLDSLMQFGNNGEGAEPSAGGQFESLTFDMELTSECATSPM
Nuclear factor erythroid 2-related factor 2 (Homo sapiens), sequence (Q16236 whole entry, looked up): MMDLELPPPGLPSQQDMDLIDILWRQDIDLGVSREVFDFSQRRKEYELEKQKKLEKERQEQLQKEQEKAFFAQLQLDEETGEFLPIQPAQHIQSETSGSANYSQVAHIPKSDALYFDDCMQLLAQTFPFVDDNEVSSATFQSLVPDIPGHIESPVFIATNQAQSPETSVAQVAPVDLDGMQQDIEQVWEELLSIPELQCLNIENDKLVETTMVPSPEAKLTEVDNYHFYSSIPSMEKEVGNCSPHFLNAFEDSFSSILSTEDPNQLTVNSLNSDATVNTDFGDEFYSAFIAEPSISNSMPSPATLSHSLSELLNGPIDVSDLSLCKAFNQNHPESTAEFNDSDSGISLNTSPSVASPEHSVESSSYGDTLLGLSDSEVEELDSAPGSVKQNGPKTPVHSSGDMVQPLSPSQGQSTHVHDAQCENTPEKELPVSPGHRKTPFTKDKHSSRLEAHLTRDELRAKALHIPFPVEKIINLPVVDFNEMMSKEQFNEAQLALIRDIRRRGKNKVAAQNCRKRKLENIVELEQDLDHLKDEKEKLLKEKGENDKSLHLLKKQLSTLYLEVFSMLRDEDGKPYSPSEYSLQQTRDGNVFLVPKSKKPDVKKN
Cellular tumor antigen p53 (Homo sapiens), sequence (P04637 whole entry, looked up): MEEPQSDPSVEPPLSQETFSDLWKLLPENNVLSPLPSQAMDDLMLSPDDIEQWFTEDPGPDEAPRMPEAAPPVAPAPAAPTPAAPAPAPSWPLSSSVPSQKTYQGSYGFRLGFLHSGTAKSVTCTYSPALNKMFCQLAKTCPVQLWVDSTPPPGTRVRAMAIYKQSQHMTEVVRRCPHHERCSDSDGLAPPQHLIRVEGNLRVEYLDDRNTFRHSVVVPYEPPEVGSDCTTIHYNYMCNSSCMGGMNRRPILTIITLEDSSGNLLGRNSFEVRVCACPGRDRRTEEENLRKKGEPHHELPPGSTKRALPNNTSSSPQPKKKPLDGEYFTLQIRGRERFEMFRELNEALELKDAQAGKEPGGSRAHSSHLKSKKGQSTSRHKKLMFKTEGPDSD

CN(C)C(=O)Nc1ccc(Cl)cc1
active: [16] 30.8 µM
inactive: all other assays above

CC(C)(C)C(O)(CCc1ccc(Cl)cc1)Cn1cncn1 (centres undefined)
active: [1] 50 µM | [3] 73.2 µM | [4] 80.9 µM | [6] 50 µM | [10] 80.2 µM | [12] 50 µM | [14] 12.7 µM | [15] 71.9 µM | [16] 1.32 µM | [19] 72 µM
inactive: all other assays above

C1=Cc2cccc3cccc1c23
inactive: all assays above

CCN(CC)CCO
inactive: all assays above

CCCCCOC(=O)c1ccccc1C(=O)OCCCCC
inactive: all assays above

Cc1ccc(N)cc1
inactive: all assays above

O=C(Oc1ccc(Br)cc1)N1CCN2CCC1CC2
active: [14] 34.8 µM
not listed: [19]
inactive: all other assays above
